The source of these data is the supplement of paper PMC12340641.

Test [1] deals with IKZF1 (dCK*-IKZF1 fusion in HEK293FT) (UniProt Q13422). Put plainly: inhibition of IKZF1 HTRF signal (DMSO = 0%, pomalidomide 10 uM = 100%); higher = lower IKZF1 protein level. To be noted: compound concentration: 5 uM, overnight (~20 h). In outline: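 For percent inhibition of IKZF1 signal, each plate was normalised to vehicle and to a reference degrader. Cells were HEK293FT stably expressing an IKZF1 fusion, plated at 2000/well in 384-well format and treated overnight at 37 °C with 5 μM compound, one well each. Lysates were probed overnight with a commercial HTRF total-IKZF1 antibody kit, with the 665/620 nm ratio background-subtracted and vehicle and degrader fixed at 0% and 100%.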
For orientation: In TR-FRET formats the signal depends on donor and acceptor labels being close together.

Test [2] relates to HEK293FT dCK*-only. The test is described as follows: relative growth in counter assay (no AraC = 100%, AraC + DMSO = 0%); higher = more growth rescue independent of IKZF1. The conditions noted are these: compound concentration: 5 uM; AraC concentration: 0.3 uM; overnight pretreatment + 4 days AraC. In outline: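 HEK293FT cells carrying only an engineered kinase construct were plated at 300 per well (384-well) and given 5 μM compound 2 h later. Following overnight at 37 °C, a nucleoside suicide substrate (0.3 μM) plus medium was added for 4 days. Hoechst 33342-stained nuclei were imaged and counted on day 5, with 100% assigned to wells without suicide substrate and 0% to substrate plus vehicle on each plate.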

For test [3], the system named is HEK293FT dCK*-IKZF1. Put plainly: relative growth recovery (pomalidomide 10 uM = 100%, DMSO = 0%); higher = more growth rescue (IKZF1 fusion degradation). To be noted: compound concentration: 5 uM; AraC concentration: 0.3 uM; overnight pretreatment + 4 days AraC. In outline: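 Means of duplicates from different days are given for growth recovery, normalised per plate against a reference degrader and vehicle. The reference degrader set the 100% level and vehicle the 0% level. HEK293FT cells stably expressing a deoxycytidine kinase–IKZF1 fusion (300/well, 384-well) received 5 μM compound 2 h after seeding and, after overnight at 37 °C, 0.3 μM of a nucleoside suicide substrate plus medium for 4 days. Nuclei stained with Hoechst 33342 were then counted by whole-well imaging on day 5.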

Chain of IKZF1 (dCK*-IKZF1 fusion in HEK293FT) (Q13422 whole entry, looked up, the tested form may be a part): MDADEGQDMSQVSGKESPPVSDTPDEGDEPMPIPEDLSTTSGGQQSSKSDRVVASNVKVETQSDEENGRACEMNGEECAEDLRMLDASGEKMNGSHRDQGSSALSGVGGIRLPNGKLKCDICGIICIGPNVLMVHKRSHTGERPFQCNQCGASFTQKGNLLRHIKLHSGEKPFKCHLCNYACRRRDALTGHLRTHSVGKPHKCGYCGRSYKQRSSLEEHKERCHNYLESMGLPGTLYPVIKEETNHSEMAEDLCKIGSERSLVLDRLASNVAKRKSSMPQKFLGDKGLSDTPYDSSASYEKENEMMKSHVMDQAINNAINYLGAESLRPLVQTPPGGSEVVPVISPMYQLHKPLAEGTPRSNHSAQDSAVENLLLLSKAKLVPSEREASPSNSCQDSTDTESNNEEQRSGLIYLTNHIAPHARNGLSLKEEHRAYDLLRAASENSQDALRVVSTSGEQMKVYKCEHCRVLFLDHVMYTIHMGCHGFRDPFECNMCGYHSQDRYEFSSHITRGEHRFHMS

Take `O=C(Nc1ccc(Br)cc1)c1cc(Br)cc(Br)c1O` [tribomsalan]: the “inhibition of IKZF1 HTRF signal” value in test [1] amounted to 13.9%. In test [2], the “relative growth in counter assay” value was -2.64%. In test [3], the relative growth recovery is -2.67%.

With `COc1ccc(C[C@H]2NC[C@H](O)[C@H]2OC(C)=O)cc1` [anisomycin], in test [1], the “inhibition of IKZF1 HTRF signal” value was determined as 63.3%. In addition, the “relative growth in counter assay” value in test [2] was -34.7%. Also, the relative growth recovery in test [3] is -12.5%.

As for `CCOc1ccccc1-n1c(C(C)N2CCN(C(=O)COc3ccc(Cl)cc3)CC2)nc2ccccc2c1=O` (stereo unspecified) [Erastin], the “inhibition of IKZF1 HTRF signal” value in test [1] was -51.3%. For the same molecule, the “relative growth in counter assay” value in test [2] was -4.63%. Besides, the relative growth recovery in test [3] was -1.44%.

Consider `O=c1[nH]c2ccccc2n1C1CCN(CCCC(c2ccc(F)cc2)c2ccc(F)cc2)CC1` [Pimozide], for which the “inhibition of IKZF1 HTRF signal” value in test [1] was -27.8%. For the same molecule, in test [2], the “relative growth in counter assay” value is -9.38%. In addition, the relative growth recovery in test [3] is -1.04%.

With `O=c1n(Cl)c(=O)n(Cl)c(=O)n1Cl`, in test [1], the “inhibition of IKZF1 HTRF signal” value is -9.26%. The “relative growth in counter assay” value in test [2] is -2.72%. Besides, the relative growth recovery in test [3] was -1.44%.

On to `O=[N+]([O-])c1cc(O)c(O)c([N+](=O)[O-])c1`, for which, in test [1], the “inhibition of IKZF1 HTRF signal” value is -33.8%. Besides, the “relative growth in counter assay” value in test [2] stood at 2.01%. Also, in test [3], the relative growth recovery worked out at 0.23%.

`Cc1cc(O)c2c(=O)c3c(O)cc(O)c4c5c(O)cc(O)c6c(=O)c7c(O)cc(C)c8c1c2c(c34)c(c78)c65` [Hypericin]: the “inhibition of IKZF1 HTRF signal” value in test [1] came out at 13.4%. Also, the “relative growth in counter assay” value in test [2] is -9.3%. The relative growth recovery in test [3] is -3.8%.

Take `N#Cc1nn(-c2c(Cl)cc(C(F)(F)F)cc2Cl)c(N)c1S(=O)C(F)(F)F` (stereo unspecified): the “inhibition of IKZF1 HTRF signal” value in test [1] is -50.9%. For the same molecule, the “relative growth in counter assay” value in test [2] was determined as 7.45%. For the same molecule, the relative growth recovery in test [3] was -1.52%.

With `O=[N+]([O-])/C=C/c1ccc2c(c1)OCO2`, the “inhibition of IKZF1 HTRF signal” value in test [1] is -44.2%. Moreover, in test [2], the “relative growth in counter assay” value was -33.6%. In test [3], the relative growth recovery is -13.1%.

For the molecule `CCCCCCCCCCCCCCCC[n+]1ccccc1`, the “inhibition of IKZF1 HTRF signal” value in test [1] is -19.4%. In test [2], the “relative growth in counter assay” value is -34.4%. In addition, the relative growth recovery in test [3] is -13%.

As for `O=C(N/N=C/c1ccc([N+](=O)[O-])o1)c1cc([N+](=O)[O-])cc([N+](=O)[O-])c1O`, the “inhibition of IKZF1 HTRF signal” value in test [1] was found to be 2.89%. In addition, in test [2], the “relative growth in counter assay” value was -3.38%. In addition, the relative growth recovery in test [3] was -2.9%.

On to `CCCCCCCCCCC(=O)O[C@H]1CC[C@H]2[C@@H]3CCC4=CC(=O)CC[C@]4(C)[C@H]3CC[C@]12C` [Testosterone (undecanoate)], for which the “inhibition of IKZF1 HTRF signal” value in test [1] was -31.5%. In test [2], the “relative growth in counter assay” value is 4.31%. Besides, in test [3], the relative growth recovery was -0.23%.
